Calls of active or inactive are those of the source.

Drawing on PubChem BioAssay, this text covers composite z-score, composite Z-score and z-score for five molecules.

In one experiment the target is Albumin (Bos taurus) (UniProt P02769). Kind of experiment: compounds binding labelled BSA control protein – biochemical, small-molecule microarray, Alexa647 label, 635/667 nm fluorescence, artefact control for SMM control protein annotation, profiling panel (AID 1118).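 Further: score merges 667 nm emission intensity and signal-to-noise per printed compound spot.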 The conditions noted are these: BSA-A647 binding, fluorescence 635 nm, higher = more signal.
Albumin (Bos taurus), sequence (P02769 whole entry, looked up): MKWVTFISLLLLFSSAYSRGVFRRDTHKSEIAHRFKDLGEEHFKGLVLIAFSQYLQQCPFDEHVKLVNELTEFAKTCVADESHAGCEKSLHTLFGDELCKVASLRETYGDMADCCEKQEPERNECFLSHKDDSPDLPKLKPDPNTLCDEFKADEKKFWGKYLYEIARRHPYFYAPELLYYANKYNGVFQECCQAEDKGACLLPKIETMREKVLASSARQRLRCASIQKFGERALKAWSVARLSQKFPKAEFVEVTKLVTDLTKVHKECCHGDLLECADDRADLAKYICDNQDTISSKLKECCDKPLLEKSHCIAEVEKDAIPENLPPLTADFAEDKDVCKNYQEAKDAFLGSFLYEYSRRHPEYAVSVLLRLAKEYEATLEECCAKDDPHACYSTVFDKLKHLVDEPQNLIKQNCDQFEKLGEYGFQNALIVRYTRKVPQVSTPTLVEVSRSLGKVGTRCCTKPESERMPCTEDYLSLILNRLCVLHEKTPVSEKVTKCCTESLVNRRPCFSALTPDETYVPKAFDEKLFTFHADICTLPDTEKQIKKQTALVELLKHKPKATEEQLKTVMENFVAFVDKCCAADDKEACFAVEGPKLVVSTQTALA
The nature of experiment [1]: probe aXIP binding to arrayed compounds – biochemical, NeuroSMM set, 635/667 nm fluorescence, primary screen (AID 1119).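 Further: probe is the protein aXip251-270 applied at 1 µg/mL to compound-printed slides; binding of probe to printed compounds measured as 667 nm fluorescence plus signal to noise.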 To be noted: small-molecule microarray, higher = more signal, called active from +8 up or from −8 down.
Experiment [2] in a line: probe aNOTCH3 binding on compound microarray – biochemical, small-molecule microarray, 635/667 nm fluorescence, primary screen (AID 1120).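 Further: probe is a biotin-tagged antibody raised against NOTCH3 rather than NOTCH3 protein; score merges spot fluorescence near 667 nm with spot signal to noise.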 To be noted: higher = more signal.
A short description of experiment [3]: probe aNOTCH2 binding on compound microarray – biochemical, small-molecule microarray, 635/667 nm fluorescence, primary screen (AID 1121).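 Further: score merges feature fluorescence read at 667 nm with its signal to noise.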 To be noted: higher = more signal.
Experiment [4] has as its target Carbonic anhydrase 2 (Homo sapiens) (UniProt P00918). Kind of experiment: compounds binding carbonic anhydrase 2 – biochemical, small-molecule microarray, Alexa647-labelled CAII, profiling panel (AID 1122). The conditions noted are these: CAII-A647 binding fluorescence, higher = more signal.
The nature of experiment [5]: COS7 lysate on small-molecule microarray, probe aHis, 635 nm (AID 1123).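 Further: z-score combines 667nm fluorescence intensity with signal-to-noise per printed compound spot.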 To be noted: COS7 cell lysate, fluorescence, higher = more signal.
A short description of experiment [6]: probe aLAP1 signal on lysate-treated microarray – cell lysate, small-molecule microarray, COS7 lysate, primary screen (AID 1124).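 Further: lysate comes from COS7 cells expressing LAP1 and is applied at 0.3 µg/mL; score merges spot fluorescence near 667 nm with signal-to-noise over triplicate slides.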 To be noted: probe aLAP1, fluorescence, higher = more signal.
A further experiment deals with Sam68 (KHDRBS1). Kind of experiment: compounds binding KHDRBS1 protein – biochemical, small-molecule microarray, 635 nm fluorescence, primary screen (AID 1125).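 Further: score merges 667 nm channel intensity with signal to noise over triplicate slides.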 To be noted: higher = more signal.
In experiment [7] the test system is Chordin-like protein 2 (CHRDL2). Kind of experiment: compounds binding chordin-like 2 – biochemical, small-molecule microarray, 635 nm fluorescence, primary screen (AID 1126).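 Further: printed compound slides probed with Chrdl2 protein at 4 µg/mL for 1 h at 4 C; score merges 667 nm emission intensity with signal to noise over three replicate slides.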 To be noted: fluorescence 635 nm, higher = more signal.
Experiment [8] has as its target Concanavalin-A (Canavalia ensiformis) (UniProt P02866). Kind of experiment: compounds binding concanavalin A lectin – biochemical, small-molecule microarray, Alexa647 label, 635 nm, artefact control for SMM control protein annotation, primary screen (AID 1127).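 Further: z combines 667 nm emission intensity with signal-to-noise across three replicate slides.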 The conditions noted are these: ConA-A647 binding fluorescence, higher = more signal.
Experiment [9] can be described thus: compounds binding Alexa647 anti-His antibody – biochemical, small-molecule microarray, 635 nm fluorescence, artefact control for SMM control protein annotation, primary screen (AID 1128).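 Further: score merges feature fluorescence with signal-to-noise for each printed compound spot.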 To be noted: higher = more signal.
For experiment [10], the system named is Human papillomavirus type 1a E7 protein (residues 1-88). The experiment in a line: HPV1a E7 small-molecule binders, primary screen, biochemical, small-molecule microarray, residues 1-88, 635 nm (AID 1129). The conditions noted are these: small-molecule microarray binding, fluorescence 635 nm; higher = more signal.
The target of experiment [11] is Focal adhesion kinase 1 (Homo sapiens) (UniProt Q05397). Kind of experiment: PTK2 protein binding on printed compound slides – biochemical, small-molecule microarray, 635/667 nm fluorescence, BSA, DTT, primary screen (AID 1130).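 Further: composite of spot emission at 667 nm and signal to noise over triplicate slides.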 The conditions noted are these: 635 nm fluorescence, higher = more signal.
Focal adhesion kinase 1 (Homo sapiens), sequence (Q05397 whole entry, looked up): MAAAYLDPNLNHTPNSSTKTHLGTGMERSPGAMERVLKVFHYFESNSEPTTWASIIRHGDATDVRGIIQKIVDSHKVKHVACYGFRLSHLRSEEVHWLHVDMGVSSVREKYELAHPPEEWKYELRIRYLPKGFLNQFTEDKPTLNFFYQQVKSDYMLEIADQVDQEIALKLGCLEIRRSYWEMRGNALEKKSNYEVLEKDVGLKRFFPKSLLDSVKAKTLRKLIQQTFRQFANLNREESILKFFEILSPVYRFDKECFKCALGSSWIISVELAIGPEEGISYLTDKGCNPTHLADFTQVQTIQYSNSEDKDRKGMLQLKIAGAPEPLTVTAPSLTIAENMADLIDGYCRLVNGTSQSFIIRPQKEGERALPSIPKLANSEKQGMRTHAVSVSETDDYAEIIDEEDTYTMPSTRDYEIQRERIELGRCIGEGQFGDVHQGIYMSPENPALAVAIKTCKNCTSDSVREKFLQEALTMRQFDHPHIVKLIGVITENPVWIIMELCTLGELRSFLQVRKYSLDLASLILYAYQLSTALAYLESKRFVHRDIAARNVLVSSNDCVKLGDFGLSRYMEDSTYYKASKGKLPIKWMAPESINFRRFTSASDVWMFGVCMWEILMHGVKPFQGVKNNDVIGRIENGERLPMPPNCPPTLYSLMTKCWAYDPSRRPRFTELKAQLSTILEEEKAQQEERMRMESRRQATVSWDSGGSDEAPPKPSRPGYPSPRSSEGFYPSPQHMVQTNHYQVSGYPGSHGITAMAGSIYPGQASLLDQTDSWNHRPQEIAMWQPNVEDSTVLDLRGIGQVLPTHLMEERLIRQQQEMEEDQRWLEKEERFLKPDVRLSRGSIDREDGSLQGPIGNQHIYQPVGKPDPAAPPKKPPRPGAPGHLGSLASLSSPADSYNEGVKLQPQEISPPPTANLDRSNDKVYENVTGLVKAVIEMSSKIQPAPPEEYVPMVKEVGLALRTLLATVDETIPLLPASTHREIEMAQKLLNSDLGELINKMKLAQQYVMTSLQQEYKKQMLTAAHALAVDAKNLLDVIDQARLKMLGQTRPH
For experiment [12], the system named is Fibrinogen (Alexa647-labelled). Kind of experiment: Alexa647-fibrinogen binding to printed small molecules – biochemical, small-molecule microarray, 635/667 nm fluorescence, artefact control for SMM control-protein annotation, profiling panel (AID 1131).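 Further: z-score merges 667 nm fluorescence with per-spot signal-to-noise over triplicate slides.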 The conditions noted are these: fibrinogen-A647 binding fluorescence, higher = more signal.
Experiment [13] deals with Follistatin (Homo sapiens) (UniProt P19883). The experiment in a line: FST protein binding to printed compounds – biochemical, small-molecule microarray, 635/667 nm fluorescence, primary screen (AID 1132). The conditions noted are these: 635 nm fluorescence, higher = more signal.
Follistatin (Homo sapiens), sequence (P19883 whole entry, looked up): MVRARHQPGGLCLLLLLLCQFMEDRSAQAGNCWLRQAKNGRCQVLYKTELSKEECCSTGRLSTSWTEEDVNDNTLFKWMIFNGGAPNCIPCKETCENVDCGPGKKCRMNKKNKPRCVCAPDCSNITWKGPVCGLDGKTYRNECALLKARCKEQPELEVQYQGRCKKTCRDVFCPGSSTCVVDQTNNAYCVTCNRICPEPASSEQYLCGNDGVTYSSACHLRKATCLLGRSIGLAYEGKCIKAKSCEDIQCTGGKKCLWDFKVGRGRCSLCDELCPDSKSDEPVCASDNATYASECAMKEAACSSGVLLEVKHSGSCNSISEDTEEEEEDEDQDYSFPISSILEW
For experiment [14], the target named is Fibroblast growth factor 2 (Homo sapiens) (UniProt P09038). Kind of experiment: basic fibroblast growth factor binding to printed compounds – biochemical, small-molecule microarray, 635/667 nm fluorescence, primary screen (AID 1133). The conditions noted are these: FGF2, fluorescence 635/667, higher = more signal.
Fibroblast growth factor 2 (Homo sapiens), sequence (P09038 whole entry, looked up): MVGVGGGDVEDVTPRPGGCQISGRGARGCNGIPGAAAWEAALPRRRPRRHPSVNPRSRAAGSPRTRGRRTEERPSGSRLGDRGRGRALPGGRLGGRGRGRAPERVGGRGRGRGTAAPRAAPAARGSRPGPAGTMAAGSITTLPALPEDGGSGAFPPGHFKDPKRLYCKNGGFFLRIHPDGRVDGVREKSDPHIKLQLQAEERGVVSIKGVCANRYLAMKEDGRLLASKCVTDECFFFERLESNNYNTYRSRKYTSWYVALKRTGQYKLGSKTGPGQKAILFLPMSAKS
A short description of experiment [15]: JC-1 mitochondrial potential readout, lung cancer cells – cell-based, A549, JC-1 fluorescence, basal, 24 h, 100 nL, profiling panel (AID 1138).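 Further: A549 lung adenocarcinoma cells under basal conditions with no added stimulus; test concentration not given here.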 The conditions noted are these: higher = more signal.
The test system of the next experiment is Lefty1. Kind of experiment: Lefty1 protein binding to printed compounds – biochemical, small-molecule microarray, 635/667 nm fluorescence, primary screen (AID 1139). The conditions noted are these: fluorescence 635/667, higher = more signal.
For experiment [16], the system named is wheat germ agglutinin (Triticum aestivum), Alexa647-labelled. The experiment in a line: Alexa647-WGA lectin binding to printed small molecules – biochemical, small-molecule microarray, 635/667 nm fluorescence, artefact control for SMM control-protein annotation, profiling panel (AID 1140).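 Further: score merges 667 nm feature emission with signal to noise over triplicate slides.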 To be noted: WGA-A647 binding, 635 nm fluorescence, higher = more signal.

Experiment [17] concerns the target Luciferin 4-monooxygenase (Photinus pyralis) (UniProt P08659). Kind of experiment: inhibition of purified Photinus pyralis luciferase – biochemical, luminescence, purified enzyme, 2006 set, primary screen (AID 1141).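 Further: cell-free assay with purified firefly luciferase at 100 ng per well in PBS; test concentration not given here.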 To be noted: purified firefly luciferase, SteadyGlo luminescence, 30 min; higher = more signal, called active from +8 up or from −8 down.

Concanavalin-A (Canavalia ensiformis), sequence (P02866 whole entry, looked up): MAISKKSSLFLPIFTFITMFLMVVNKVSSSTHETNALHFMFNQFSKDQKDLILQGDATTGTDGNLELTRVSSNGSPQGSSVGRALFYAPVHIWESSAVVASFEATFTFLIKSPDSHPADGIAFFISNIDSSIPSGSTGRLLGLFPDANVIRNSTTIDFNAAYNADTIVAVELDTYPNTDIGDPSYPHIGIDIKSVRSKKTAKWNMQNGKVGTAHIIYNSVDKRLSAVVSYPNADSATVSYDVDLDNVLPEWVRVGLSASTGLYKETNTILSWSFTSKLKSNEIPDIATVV
Luciferin 4-monooxygenase (Photinus pyralis), sequence (P08659 whole entry, looked up): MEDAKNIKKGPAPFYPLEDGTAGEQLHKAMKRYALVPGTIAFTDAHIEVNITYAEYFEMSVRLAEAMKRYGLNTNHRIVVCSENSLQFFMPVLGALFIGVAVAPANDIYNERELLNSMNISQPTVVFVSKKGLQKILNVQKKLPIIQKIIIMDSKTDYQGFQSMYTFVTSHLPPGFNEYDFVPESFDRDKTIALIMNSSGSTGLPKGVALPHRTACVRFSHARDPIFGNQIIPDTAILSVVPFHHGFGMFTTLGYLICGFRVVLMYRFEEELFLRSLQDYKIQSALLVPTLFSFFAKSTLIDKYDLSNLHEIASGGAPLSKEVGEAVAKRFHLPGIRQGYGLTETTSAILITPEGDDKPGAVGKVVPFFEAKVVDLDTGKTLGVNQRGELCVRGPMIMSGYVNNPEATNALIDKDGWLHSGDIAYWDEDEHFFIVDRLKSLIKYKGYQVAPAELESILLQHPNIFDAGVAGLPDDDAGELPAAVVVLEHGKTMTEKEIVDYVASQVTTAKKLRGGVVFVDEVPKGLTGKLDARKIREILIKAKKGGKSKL

As to `C[N+](C)(C)CCCCCCNC(=O)[C@@H]1C[C@@H]2C(=O)N[C@@H](Cc3ccccc3)C(=O)N2[C@@H]1c1cccc(OCCO)c1`, the composite z-score in the experiment with Albumin (Bos taurus) is 0.358; in experiment [2], 0.0628; in experiment [3], -0.132; in [4], 0.668; in experiment [5], 1.59; in experiment [6] it was 0.591. The composite z-score with Sam68 (KHDRBS1) is 1.05; in experiment [7], 1.27; in experiment [8], 0.622; in experiment [9], 2.18; in experiment [10] it was 0.432; in experiment [11] it was 0.214. For the same molecule, the composite z-score in experiment [12] turned out to be 0.608; in experiment [13], 1.34; in experiment [14], 1.45; in the experiment with Lefty1 it was 1; in experiment [16], 0.659. The composite Z-score in experiment [1] was 0.6 (inactive). The z-score in experiment [15] is 0.435; in experiment [17], -0.205 (inactive).

On to `CCCCC(CC)C(O)C1C=CC2C(=O)N(Cc3ccccc3)C(=O)C2N1n1cnnc1` (stereo not given), for which the composite z-score with Albumin (Bos taurus) is 0.0178; in [2], 0.0116; in experiment [3], -0.126; in experiment [4], 0.424; in experiment [5] it was 0.262; in experiment [6] it was -0.192. Further, the composite z-score in the experiment with Sam68 (KHDRBS1) is 0.26; in experiment [7] it was -0.353; in [8], 0.273; in experiment [9], 0.544; in experiment [10], 0.541; in experiment [11], 1.57. Besides, the composite z-score in [12] is 0.107; in [13] it was 0.539; in experiment [14], -0.504; in the experiment with Lefty1 it was 0.0981; in experiment [16], 0.616. Moreover, the composite Z-score in experiment [1] is 0.0835 (inactive). Moreover, the z-score in [15] is -0.423; in experiment [17], 0.758 (inactive).

Regarding `C=C(COC)/C(=C/C[C@@H](OC(C)=O)c1ccc(OCCO)cc1)c1cnc2ccccc2c1`, the composite z-score in the experiment with Albumin (Bos taurus) is 0.0772; in experiment [2], 0.112; in experiment [3], -0.14; in experiment [4], 0.913; in [5] it was -0.161; in experiment [6], 0.999. Further, the composite z-score is 0.74 in the experiment on Sam68 (KHDRBS1); 1.41 in experiment [7]; 1.14 in experiment [8]; 0.616 in [9]; 0.328 in experiment [10]; -0.514 in experiment [11]. The composite z-score in [12] was found to be 0.869; in experiment [13], 1.41; in experiment [14], 1.55; in the experiment with Lefty1 it was 1.29; in experiment [16] it was 0.857. Also, the composite Z-score in [1] is -0.225 (inactive). Further, the z-score in experiment [15] was 0.379; in [17], -0.846 (inactive).

`C=C[C@H](CO[Si](CC)(CC)CC)N(Cc1ccc(OC(C)=O)c(OC)c1)S(=O)(=O)c1ccc(Br)cc1`: the composite z-score with Albumin (Bos taurus) came out at 0.848; in experiment [2], 0.295; in experiment [3], 0.0727; in [4], 0.56; in experiment [5], 1.33; in [6], 0.897. Moreover, the composite z-score came out at 1.29 in the experiment with Sam68 (KHDRBS1); 1.31 in experiment [7]; 1.13 in experiment [8]; 2.48 in [9]; 1.08 in experiment [10]; 1.76 in experiment [11]. The composite z-score in experiment [12] was found to be 0.967; in experiment [13] it was 1.28; in experiment [14] it was 0.913; in the experiment with Lefty1, 0.237; in experiment [16], 0.713. In addition, in experiment [1], the composite Z-score is 0.646 (inactive). For the same molecule, the z-score in [15] is -0.202; in experiment [17] it was 0.0578 (inactive).

For `C=CCOC(=O)[C@@H]1[C@H]2C(=O)O[C@H](c3ccccc3)[C@H](c3ccccc3)N2[C@H](c2ccc(OCCOC(=O)[C@@H]3C[C@@H]4C(=O)NCC(=O)N4[C@@H]3c3ccc(O)cc3)cc2)[C@@]12C(=O)Nc1ccc(I)cc12`, the composite z-score with Albumin (Bos taurus) is 0.471; in experiment [2], -0.0879; in experiment [3], -0.108; in experiment [4], 0.617; in experiment [5], 1.04; in [6], -0.143. The composite z-score worked out at 1.31 in the experiment on Sam68 (KHDRBS1); 1.03 in [7]; 1.19 in [8]; 1.88 in [9]; 1.21 in [10]; 0.823 in experiment [11]. Further, the composite z-score in experiment [12] came to 0.342; in [13] it was 1.36; in [14], 1.27; in the experiment with Lefty1 it was 0.734; in experiment [16], 0.86. In [1], the composite Z-score was -0.666 (inactive). Also, the z-score is -1.73 in experiment [15] and 0.401 (inactive) in experiment [17].
